Screens (PubChem)
PLCb3 inh: inhibitors of human phospholipase C beta3 | 0.18% of 370,000 active | inhibition, % at 12.2 µM | Purified PLC-beta3, fluorogenic substrate, fluorescence | Q01970; in the data active means inhibition above about 11%;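 further: 0% = median of compound wells on plate and 100% = full blocker control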
ADAM10 inh: ADAM10 inhibition, QFRET primary screen. O14672. recombinant ADAM10, EDANS/DABCYL FRET peptide cleavage, 3 h. inhibition, % at 7 µM. 0.62% of 370,000 active;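 active means inhibition above a per-campaign cutoff equal to the mean of compounds falling between control-based bounds plus 3 SD, cut at about 20% in these data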;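 further: 0% = DMSO wells while the 100% control is not disclosed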
PLC-gamma1 inh: inhibitors of human phospholipase C gamma1; AID 720700; purified PLC-gamma1, fluorogenic substrate, fluorescence; 0.84% of 370,000 active; P19174; inhibition, % at 12.2 µM; in the data active means inhibition above about 9.5%
Target sequence (P19174 whole entry, looked up): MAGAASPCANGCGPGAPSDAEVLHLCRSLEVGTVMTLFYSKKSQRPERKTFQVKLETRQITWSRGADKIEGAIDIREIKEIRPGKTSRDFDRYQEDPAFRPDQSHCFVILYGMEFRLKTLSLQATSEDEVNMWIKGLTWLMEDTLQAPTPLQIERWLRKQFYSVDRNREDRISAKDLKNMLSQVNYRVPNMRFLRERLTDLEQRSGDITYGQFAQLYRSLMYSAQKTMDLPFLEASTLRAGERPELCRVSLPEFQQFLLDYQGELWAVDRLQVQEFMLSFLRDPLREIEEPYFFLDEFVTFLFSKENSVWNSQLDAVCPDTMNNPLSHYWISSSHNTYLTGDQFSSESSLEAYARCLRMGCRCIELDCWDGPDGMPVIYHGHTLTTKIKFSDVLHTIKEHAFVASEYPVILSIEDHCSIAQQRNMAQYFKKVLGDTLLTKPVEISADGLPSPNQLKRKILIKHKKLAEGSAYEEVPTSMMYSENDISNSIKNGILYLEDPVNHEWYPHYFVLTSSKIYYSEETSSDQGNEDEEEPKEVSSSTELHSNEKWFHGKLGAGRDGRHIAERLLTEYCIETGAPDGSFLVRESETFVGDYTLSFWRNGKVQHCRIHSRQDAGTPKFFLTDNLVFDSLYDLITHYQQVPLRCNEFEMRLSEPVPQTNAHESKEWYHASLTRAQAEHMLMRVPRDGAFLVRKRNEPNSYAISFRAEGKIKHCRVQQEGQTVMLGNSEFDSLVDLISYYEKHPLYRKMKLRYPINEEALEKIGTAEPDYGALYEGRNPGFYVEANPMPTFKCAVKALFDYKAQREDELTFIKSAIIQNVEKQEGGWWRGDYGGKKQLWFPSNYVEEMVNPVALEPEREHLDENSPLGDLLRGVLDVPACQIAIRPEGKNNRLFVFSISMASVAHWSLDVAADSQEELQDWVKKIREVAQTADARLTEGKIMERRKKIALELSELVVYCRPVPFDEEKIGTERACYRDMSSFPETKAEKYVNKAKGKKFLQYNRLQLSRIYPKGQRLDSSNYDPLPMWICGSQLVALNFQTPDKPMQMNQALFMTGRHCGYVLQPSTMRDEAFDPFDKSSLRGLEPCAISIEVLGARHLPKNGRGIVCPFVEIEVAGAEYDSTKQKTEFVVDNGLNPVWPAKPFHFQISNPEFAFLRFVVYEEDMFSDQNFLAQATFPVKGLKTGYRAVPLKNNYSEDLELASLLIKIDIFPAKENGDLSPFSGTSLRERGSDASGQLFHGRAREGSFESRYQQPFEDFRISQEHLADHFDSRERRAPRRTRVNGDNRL
sPLA2-III inh: Blocks human group III sPLA2 activity. Q9NZ20. QFRET BODIPY PC-A2 liposome hydrolysis, fluorescence. inhibition, % at 12.2 µM. 0.56% of 370,000 active;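 active means inhibition above mean plus 3 SD of compounds lying within the high and low control bounds, cut at about 19% in these data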;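 further: 0% = median of test compound wells and 100% = no enzyme DMSO wells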
ADAM17 inh: inhibitors of human ADAM17; inhibition, % at 6.95 µM; 0.83% of 370,000 active; recombinant ADAM17, EDANS/DABCYL FRET peptide cleavage; P78536;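 active means inhibition above the mean of compounds lying between control limits plus 3 SD, set per campaign, cut at about 8.5% in these data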;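 further: 0% = DMSO-only wells as the low control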
KLK7 zymogen act: activates the human kallikrein-7 zymogen; AID 652039; 0.9% of 370,000 active; P49862; purified proKLK7, EDANS-DABCYL substrate fluorescence; 100% is mature enzyme control, 0% vehicle; activation, % at 7 µM;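 active means activation above the mean of all tested compounds plus 3 SD, computed per campaign excluding outliers beyond control limits, cut at about 13% in these data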
An asterisk follows results filed as active; i = inactive; · = no result given. In the library only some 3.4% were active in any assay of this set; here they are far more common.

SMILES	PLCb3 inh	ADAM10 inh	PLC-gamma1 inh	sPLA2-III inh	ADAM17 inh	KLK7 zymogen act
COc1cc(/C=C2\CCC/C(=C\c3ccc(O)c(OC)c3)C2=O)ccc1O	-48	7	-32	5	7	0
Cc1ccc(C)c(NC(=O)C(=O)NCCc2c[nH]c3ccccc23)c1	-7	-4	1	-69	-5	1
C[C@@H]1CN([C@H](C)CO)C(=O)Cc2cc(NS(=O)(=O)c3ccc(F)cc3)ccc2O[C@H]1CN(C)Cc1ccc(C(=O)O)cc1	2	-12	4	-8	-5	0
CC(=O)c1c(C)oc2ccc(NS(=O)(=O)c3ccc(O)c(C(=O)O)c3)cc12	4	0	11*	-34	1	-1
COc1ccc(-c2ccc(C#N)c(SCC(=O)NCc3ccco3)n2)cc1OC	i	i	i	3	i	-12
C[C@H](CO)N1C[C@H](C)[C@@H](CN(C)C(=O)Nc2cccc(C(F)(F)F)c2)OCc2cn(nn2)CCCC1=O	-1	-9	-1	7	-4	1
Cc1cccc(NC(=O)c2cccc(NC(=O)c3ccco3)c2)c1C	0	8	2	3	-5	1
Cc1cccc(CN2CCN(C3CN(Cc4cn(Cc5ccccc5)nn4)S(=O)(=O)C3)CC2)c1 (stereo not drawn)	7	3	8	-1	4	1
COc1cc(OC)cc(C(=O)NCCN2C(=O)S/C(=C\c3cccs3)C2=O)c1	-4	0	2	-7	0	0
COc1ccc(CCNC(=O)C2CCCN(c3nc4ccccc4s3)C2)cc1OC (stereo not drawn)	-5	-5	1	-4	-2	0
O=C(CSc1cccc2cccnc12)OCC(=O)c1ccccc1	-93	-222	-75	-30	-65	73*
CCCC(NC(=O)CCc1c(C)c2cc3c(C)c(C)oc3cc2oc1=O)C(=O)NC(Cc1ccc(Cl)cc1)C(=O)O (stereo not drawn)	-320	-340	-256	-8	-97	4
CCCCN(CCCC)CCCNC(=O)Cn1cc(C)c(=O)[nH]c1=O	4	-6	2	6	-4	0
Cc1ccccc1NC(=O)C(=O)c1cn(C)c2ccccc12	5	2	0	1	-2	0
CC(=O)Nc1c(O)nc(SCC(=O)Nc2c(C)cccc2C)[nH]c1=O	12*	-1	12*	5	4	0
C=CCn1c(SCc2c(C(=O)OC)sc(N)c2C(=O)OC)nnc1-c1ccc(Br)cc1	8	20*	8	-10	4	0
O=C(Nc1nc2ccccc2[nH]1)c1ccc(Br)o1	-18	-10	-10	35*	-6	-1
O=S(=O)(Nc1ccc(N=Nc2ccc(O)c3ccccc23)cc1)c1ccccc1	-5	16	7	8	14*	-1
COC(=O)[C@H](C)NC(=O)[C@@H]1CC=C[C@@H]2CCN(CCc3ccccc3)C(=O)[C@@H]21	-1	-3	-3	-1	-1	·
CCC[C@@H](CN1CCC[C@H]1CN1C(N)=NC[C@H]1CC(C)C)N1C[C@@H](Cc2ccccc2)N(CCc2ccc(Cl)c(Cl)c2)C1=N	12*	-15	6	3	-5	0
CCC(=O)Nc1ccc(C(=O)COC(=O)c2nc3nccc(C)n3n2)cc1	-15	-11	-6	12	-4	0
COCCN1Cc2cccc(C(=O)NC(C)CCc3ccco3)c2C1=O (stereo not drawn)	-2	10	1	4	-3	0
Cc1ccc(/C=c2\s/c(=C(/C#N)C(=O)N3CCCC3)n(Cc3ccco3)c2=O)s1	-28	20*	-16	-6	2	0
O=S1(=O)CCOCC(CO)N1Cc1cccc(Br)c1 (stereo not drawn)	1	-2	2	15	-3	0
CCCCNS(=O)(=O)c1ccc2nc(SCC(=O)Nc3sccc3C#N)[nH]c2c1	-12	20*	2	-49	13*	-1
SMILES	PLCb3 inh	ADAM10 inh	PLC-gamma1 inh	sPLA2-III inh	ADAM17 inh	KLK7 zymogen act
Cc1cc(Br)cn2c(Cc3cccc(Cl)c3)c(C3CCCCC3)nc12	0	-12	1	-3	-9	-1
CC(Sc1nnc(-c2ccccc2)c(-c2ccccc2)n1)C(=O)NCC1CCCO1 (stereo not drawn)	-1	-3	12*	4	-3	0
CCOc1ccc(S(=O)(=O)Nc2ccc(C(=O)N/N=C(\C)c3ccc(-n4ccnc4)cc3)cc2)cc1	-7	11	-4	-28	9.0*	0
O=C(Nc1cccc(NC(=O)c2ccccc2Cl)c1)c1ccco1	-1	-2	0	-7	-1	0
O=c1ccn(C2CC(O)C(COC(c3ccccc3)(c3ccccc3)c3ccccc3)O2)c(=O)[nH]1 (stereo not drawn)	3	-2	4	-22	0	1
CC[C@]12c3[nH]c4cc(-c5ccco5)ccc4c3CCN1C(=O)[C@@H](CC(=O)NC(C)(C)C)C[C@@H]2C(=O)N1CCN(C(=O)c2ccco2)CC1	i	i	-448	-16	-153	116*
Cc1cccc2sc(NC(=O)C3CCN(S(=O)(=O)c4cc([N+](=O)[O-])ccc4Cl)CC3)nc12	-1	20*	-4	-10	6	0
Cc1cc(C)c2c(=N)c3ccccc3n(CCCCCCCCn3c4ccccc4c(=N)c4c(C)cc(C)nc43)c2n1	i	i	i	5	-141	37*
CC[C@H]1C=C[C@@H](C(C(=O)OC)C(=O)OC)CN1C(C)=O	4	-4	25*	-1	-3	-1
CC(C)Cn1c(N)c(C(=O)CSc2nc3ccccc3n2C)c(=O)n(C)c1=O	3	-3	1	2	-2	-1
O=C(OCC12CC3CC(CC(C3)C1)C2)c1ccc(NCc2cc(O)ccc2O)cc1	-4	7	-4	29*	7	0
Cc1cc2nc(/C=C/c3cccnc3)[nH]c2cc1C	i	i	i	0	i	44*
CCOc1ccc(/C=N/NC(=O)Cc2csc(Nc3cccc(C(F)(F)F)c3)n2)cc1	-2	12	1	-26	3	0
COc1ccc(C(=O)c2ccc3oc(-c4ccc(OC)cc4)c(-c4ccc(O)cc4)c3c2)cc1	6	5	2	-4	8.6*	0
O=C(COc1ccccc1Cl)N1CCN(c2ccc([N+](=O)[O-])c(N3CCCCC3)c2)CC1	4	-2	4	0	-1	0
Nc1ccc2c(c1)C/C(=C/c1ccco1)C2=O	i	-141	i	22*	-38	-68
COc1ccccc1CNC(=O)c1cc(-c2ccccc2)nn1CC1CC(c2cccc([N+](=O)[O-])c2)=NO1 (stereo not drawn)	3	20*	3	-9	3	0
